Assay outcomes deposited in PubChem BioAssay by several laboratories.
CYP2C9 inhib: blockers of cytochrome P450 2C9 activity – biochemical, luminescence, ADME assay, primary screen; P11712; CYP2C9 Supersomes, luciferin-H conversion; inhibition, % at 5 µM; 20% of 96,000 active; AID 777, 2007;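 active = blocking of liver enzyme CYP2C9 beyond about 50% at 5 µM, limit read from the data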
Target sequence (P11712 whole entry, looked up): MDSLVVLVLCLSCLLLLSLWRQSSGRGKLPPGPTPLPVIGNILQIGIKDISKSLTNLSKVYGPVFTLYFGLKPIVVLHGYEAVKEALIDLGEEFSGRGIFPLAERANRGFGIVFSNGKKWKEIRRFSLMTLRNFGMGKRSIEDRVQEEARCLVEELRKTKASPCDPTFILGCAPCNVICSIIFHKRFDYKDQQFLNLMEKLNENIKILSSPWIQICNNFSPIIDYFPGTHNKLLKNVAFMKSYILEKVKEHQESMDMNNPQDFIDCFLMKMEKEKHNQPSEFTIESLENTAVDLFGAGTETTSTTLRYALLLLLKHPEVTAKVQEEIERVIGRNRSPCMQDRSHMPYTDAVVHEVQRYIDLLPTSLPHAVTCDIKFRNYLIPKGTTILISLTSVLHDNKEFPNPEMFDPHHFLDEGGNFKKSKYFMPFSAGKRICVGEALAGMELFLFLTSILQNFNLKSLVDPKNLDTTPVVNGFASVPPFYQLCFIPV
Cav3 T inh: Cav3.2 calcium influx blockers – cell-based, Fluo-4 calcium fluorescence, FDSS, MLSMR library, primary screen; Cav3.2-expressing cells; active compounds read low; B-score at 10 µM; AID 449739, 2010; 4% of 100,000 active;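 active = single-dose well whose peak fluorescence ratio is a statistical outlier from its plate by either plate-standardised score or position-corrected B-score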
CYP2C19 act: human CYP2C19 activators, primary screen, biochemical, luminescence; recombinant CYP2C19, luciferin-H EGE luminescence; active compounds read high; 0 = fully inhibited enzyme, 1 = untreated enzyme; activation factor at 5 µM; Cytochrome P450 2C19 (Homo sapiens), P33261; 96,000 tested, under 10 active;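 active = activation factor of at least 2 at 5 µM in the primary screen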
CYP2C9 act: human CYP2C9 activators, primary screen, biochemical, luminescence. recombinant CYP2C9, luciferin-H conversion; active compounds read high; factor 1 = untreated enzyme, 0 = blocked. activation factor at 5 µM. 1.4% of 96,000 active;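 active = activation factor of 2 or more for CYP2C9 at a 5 µM dose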
CYP2C19 inh: blockers of cytochrome P450 2C19 activity – biochemical, luminescence, ADME assay, primary screen | P33261 | CYP2C19 Supersomes, luciferin-H EGE luminescence, 30 min | inhibition, % at 5 µM | 21% of 96,000 active | AID 778, 2007;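 active = CYP2C19 inhibition above a set limit at 5 µM in the primary screen, cut at about 50% in these data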
Of the large screens only hits and unclear results are named; the others gave an inactive call. The list is not random: actives were taken first. Their share in the collection is about 27%.

O=C1C2ON(c3ccccc3)C(c3ccncc3)C2C(=O)N1c1ccccc1 (stereo not drawn)	CYP2C9 inhib 86, CYP2C19 inh 100
CCn1c(SCc2ccc(F)cc2)nnc1-c1nn(-c2ccccc2)ccc1=O	none
COc1ccc2[nH]c(=O)c(CN(CCO)S(=O)(=O)c3ccc4c(c3)OCCO4)cc2c1	CYP2C19 inh 75 (no result: Cav3 T inh)
CCO[C@@H]1OC(C(=O)N2CCOCC2)=C[C@H](c2ccccc2)[C@H]1CCCO	none (no result: CYP2C9 inhib, CYP2C19 act, CYP2C9 act, CYP2C19 inh)
CC(C)c1nnc(-c2ccc(Cl)cc2)c(N(C)C)n1	none
COc1ccccc1OCC(O)Cn1nc(C)cc1C (stereo not drawn)	none (no result: CYP2C9 inhib, CYP2C19 act, CYP2C9 act, CYP2C19 inh)
COc1cccc2cc(C(=O)N3CCc4ccccc43)c(=O)oc12	CYP2C19 inh 68
O=C(Cc1ccc(F)cc1)Nc1ccc(F)c([N+](=O)[O-])c1	CYP2C19 inh 56
COc1ccc(CN(C(=S)Nc2ccccc2)C2CC(=O)N(c3ccc(F)cc3)C2=O)cc1 (stereo not drawn)	none
Cc1ccc2c(CSc3nc4ccccc4c(=O)n3CCCO)cc(=O)oc2c1C	CYP2C9 inhib 96, CYP2C19 inh 68 (no result: Cav3 T inh)
O=C(OCC(=O)N1CCN(C(=O)c2ccco2)CC1)c1ccccc1O	CYP2C9 inhib 72
O=C(O)c1ccc(COc2ccccc2Cl)cc1	none
O=C(Nc1ccc(N2CCCC2)cc1)c1ccccc1F	none (no result: CYP2C9 inhib, CYP2C19 act, CYP2C9 act, CYP2C19 inh)
COc1cc(C(=O)Nc2cccc(-c3nncn3C)c2)cc(OC)c1OC	none
O=C(CCCn1c(=S)[nH]c2cc3c(cc2c1=O)OCO3)NC1CC1	none
CCOC(=O)c1ccccc1NS(=O)(=O)c1ccc(OCC)cc1	CYP2C19 inh 70
CCOC(=O)c1cccc(NC(=O)CN(c2ccc(OC)cc2)S(=O)(=O)c2c(C)noc2C)c1	CYP2C9 inhib 94, Cav3 T inh -4.9, CYP2C19 inh 77
Cc1ccnc(NS(=O)(=O)c2ccc(NC(=O)c3ccc(C)o3)cc2)n1	none (no result: CYP2C9 inhib, CYP2C19 act, CYP2C9 act, CYP2C19 inh)
CCOc1cc(S(=O)(=O)NC2CCCCCC2)ccc1F	none
Cc1ccc(-n2nc(C)c3c2OC(N)=C(C#N)C3c2ccccc2F)cc1 (stereo not drawn)	none
O=C1CCCC2=C1C(c1ccncc1)Nc1ccccc1N2 (stereo not drawn)	none
COCCNC(=O)c1ccccc1NC(=O)c1ccccc1N(C)S(=O)(=O)c1ccccc1	CYP2C9 inhib 93, CYP2C19 inh 100
Cn1nc(C(F)(F)F)c(C#N)c1N1CCN(c2ccccc2)CC1	CYP2C9 inhib 72, CYP2C19 inh 69
O=C(CSc1nnc(CNC(=O)c2cccs2)o1)NCCc1ccccc1	none (no result: CYP2C9 inhib, CYP2C19 act, CYP2C9 act, CYP2C19 inh)
CCn1c(SCc2ccc(F)cc2)nnc1C1CCN(S(=O)(=O)c2ccc(OC)cc2)CC1	none
COC(C/C=C\C(=O)[C@@H](C)OCc1ccccc1)OC	none (no result: CYP2C9 inhib, CYP2C19 act, CYP2C9 act, CYP2C19 inh)
COc1ccc(CCNC(=O)C2CCC(CNc3c(N4CCCC4)c(=O)c3=O)CC2)cc1OC (stereo not drawn)	none
CNC(=S)Nc1ccc(Nc2ccccc2)cc1	none
CCn1c(C(O)c2ccccc2)nc2ccccc21 (stereo not drawn)	CYP2C19 inh 91
N#Cc1nc(COc2ccc(F)cc2)oc1N1CCN(Cc2ccccc2)CC1	CYP2C9 inhib 93, CYP2C19 inh 73 (no result: Cav3 T inh)
Cc1c(Cl)cnc(NC(=O)COC(=O)C(NC(=O)c2ccco2)C(C)C)c1Cl (stereo not drawn)	CYP2C19 inh 77 (no result: Cav3 T inh)
CC(=O)N(c1ccc(Cl)cc1)c1c[nH]c2ccccc12	CYP2C9 inhib 70, CYP2C19 inh 92
O=C(Nc1ccc2c(c1)OCO2)N1CCN(c2ncc(C(F)(F)F)cc2Cl)CC1	Cav3 T inh -6.62
COc1ccc(Cl)cc1N(CC(=O)Nc1ccccc1SC)S(C)(=O)=O	CYP2C9 inhib 86, CYP2C19 inh 92
O=C(O)COc1ccc(NC(=O)c2ccco2)cc1	CYP2C9 act 2.6
Cn1c(C(=O)N2CCN(C(=O)c3ccco3)CC2)cc2c(=O)n(C)c3ccccc3c21	CYP2C19 inh 53.3
